The source of these data is ChEMBL document CHEMBL1961873, “Compounds: GSK PKIS; Assays: Nanosyn kinase panel” (2012).

The term inhibition denotes the relative decrease from the control value, in per cent.

Assay [1] deals with 5'-AMP-activated protein kinase catalytic subunit alpha-2 (Homo sapiens) (UniProt P54646). Particulars: at 1 µM.
Assay [2] deals with T1, NUAK family SNF1-like kinase 1 (Homo sapiens) (UniProt O60285).
T1 sequence (whole entry): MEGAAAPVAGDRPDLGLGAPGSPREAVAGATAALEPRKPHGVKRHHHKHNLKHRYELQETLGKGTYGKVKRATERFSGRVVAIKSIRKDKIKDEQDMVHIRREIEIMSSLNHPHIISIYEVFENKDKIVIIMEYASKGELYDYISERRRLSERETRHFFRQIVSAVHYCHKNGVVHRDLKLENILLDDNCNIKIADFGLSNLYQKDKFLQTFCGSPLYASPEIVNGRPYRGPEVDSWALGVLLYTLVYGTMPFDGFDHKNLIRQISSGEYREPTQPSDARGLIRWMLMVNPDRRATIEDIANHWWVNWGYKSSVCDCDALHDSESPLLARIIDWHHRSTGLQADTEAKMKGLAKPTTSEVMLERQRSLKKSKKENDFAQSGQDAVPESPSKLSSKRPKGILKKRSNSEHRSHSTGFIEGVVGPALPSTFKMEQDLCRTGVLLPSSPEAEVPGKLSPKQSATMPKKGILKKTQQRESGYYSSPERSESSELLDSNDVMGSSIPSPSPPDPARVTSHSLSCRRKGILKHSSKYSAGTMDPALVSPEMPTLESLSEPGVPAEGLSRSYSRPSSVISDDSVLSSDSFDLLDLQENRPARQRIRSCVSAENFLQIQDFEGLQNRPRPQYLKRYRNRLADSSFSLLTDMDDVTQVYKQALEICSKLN
The settings on record: at 0.1 µM.

Assay [3] addresses T1, NUAK family SNF1-like kinase 1 (Homo sapiens). Particulars: at 1 µM.
Assay [4] has as its target T2, Serine/threonine-protein kinase BRSK1 (Homo sapiens) (UniProt Q8TDC3).
T2 sequence (whole entry): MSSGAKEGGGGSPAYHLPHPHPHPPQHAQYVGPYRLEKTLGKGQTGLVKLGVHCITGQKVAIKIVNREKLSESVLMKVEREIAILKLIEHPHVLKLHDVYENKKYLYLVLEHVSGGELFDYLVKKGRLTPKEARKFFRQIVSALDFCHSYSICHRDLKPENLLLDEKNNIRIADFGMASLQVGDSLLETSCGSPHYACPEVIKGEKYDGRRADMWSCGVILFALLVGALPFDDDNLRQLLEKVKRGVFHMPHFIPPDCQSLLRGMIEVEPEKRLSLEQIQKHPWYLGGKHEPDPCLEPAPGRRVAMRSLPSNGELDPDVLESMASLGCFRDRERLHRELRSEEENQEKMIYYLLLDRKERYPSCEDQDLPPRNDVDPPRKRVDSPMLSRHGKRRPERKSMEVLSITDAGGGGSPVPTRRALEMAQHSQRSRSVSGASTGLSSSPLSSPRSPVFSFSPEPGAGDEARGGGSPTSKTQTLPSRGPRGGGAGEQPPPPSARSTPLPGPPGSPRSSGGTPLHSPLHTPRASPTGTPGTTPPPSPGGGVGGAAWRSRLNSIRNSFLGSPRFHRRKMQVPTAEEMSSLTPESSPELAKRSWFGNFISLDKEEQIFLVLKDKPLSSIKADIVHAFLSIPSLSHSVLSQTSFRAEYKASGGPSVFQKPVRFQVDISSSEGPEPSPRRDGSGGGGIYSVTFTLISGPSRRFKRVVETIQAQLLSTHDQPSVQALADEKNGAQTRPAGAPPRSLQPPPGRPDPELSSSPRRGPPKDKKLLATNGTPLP
The settings on record: at 0.1 µM.

Assay [5] deals with T2, Serine/threonine-protein kinase BRSK1 (Homo sapiens). Particulars: at 1 µM.
Assay [6] addresses T3, Serine/threonine-protein kinase BRSK2 (Homo sapiens) (UniProt Q8IWQ3).
T3 sequence (whole entry): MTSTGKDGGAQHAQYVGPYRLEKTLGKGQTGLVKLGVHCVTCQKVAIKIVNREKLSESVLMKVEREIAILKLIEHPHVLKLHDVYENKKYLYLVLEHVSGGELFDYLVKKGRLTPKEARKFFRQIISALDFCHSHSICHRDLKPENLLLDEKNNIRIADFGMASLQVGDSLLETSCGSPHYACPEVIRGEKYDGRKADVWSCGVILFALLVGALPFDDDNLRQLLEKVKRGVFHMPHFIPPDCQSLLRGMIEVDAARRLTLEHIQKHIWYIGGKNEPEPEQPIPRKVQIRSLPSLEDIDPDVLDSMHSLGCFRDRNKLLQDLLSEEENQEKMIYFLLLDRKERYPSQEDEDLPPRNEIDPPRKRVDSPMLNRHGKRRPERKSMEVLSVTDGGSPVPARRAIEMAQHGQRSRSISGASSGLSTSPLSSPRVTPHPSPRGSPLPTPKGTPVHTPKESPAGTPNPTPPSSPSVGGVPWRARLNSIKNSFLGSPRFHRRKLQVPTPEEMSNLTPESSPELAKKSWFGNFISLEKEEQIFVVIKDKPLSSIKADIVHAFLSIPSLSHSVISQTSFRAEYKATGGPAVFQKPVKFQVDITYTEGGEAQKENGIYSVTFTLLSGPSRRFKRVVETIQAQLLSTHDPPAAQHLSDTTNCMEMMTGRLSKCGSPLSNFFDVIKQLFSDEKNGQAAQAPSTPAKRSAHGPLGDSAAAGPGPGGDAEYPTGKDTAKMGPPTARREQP
Particulars: at 0.1 µM.

Assay [7] addresses T3, Serine/threonine-protein kinase BRSK2 (Homo sapiens). Particulars: at 1 µM.
Assay [8] has as its target Calcium/calmodulin-dependent protein kinase type 1D (Homo sapiens) (UniProt Q8IU85). The settings on record: at 0.1 µM.
For assay [9] the target is unchanged. Particulars: at 1 µM.
Assay [10] deals with Calcium/calmodulin-dependent protein kinase type II subunit alpha (Homo sapiens) (UniProt Q9UQM7). The settings on record: at 0.1 µM.
Calcium/calmodulin-dependent protein kinase type II subunit alpha (Homo sapiens), sequence (Q9UQM7 whole entry): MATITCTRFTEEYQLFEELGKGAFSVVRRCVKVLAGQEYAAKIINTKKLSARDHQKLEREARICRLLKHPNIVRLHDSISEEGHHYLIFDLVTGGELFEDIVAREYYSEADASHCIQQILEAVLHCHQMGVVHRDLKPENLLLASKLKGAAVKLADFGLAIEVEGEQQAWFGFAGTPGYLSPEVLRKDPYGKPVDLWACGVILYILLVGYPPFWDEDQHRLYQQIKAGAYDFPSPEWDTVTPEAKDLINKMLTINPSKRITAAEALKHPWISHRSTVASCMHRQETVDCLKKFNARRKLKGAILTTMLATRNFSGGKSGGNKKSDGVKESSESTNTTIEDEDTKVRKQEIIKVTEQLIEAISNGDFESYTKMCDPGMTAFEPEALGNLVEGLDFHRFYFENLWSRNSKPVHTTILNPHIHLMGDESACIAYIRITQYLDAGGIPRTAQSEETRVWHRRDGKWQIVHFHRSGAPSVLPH
Assay [11] shares this target. The settings on record: at 1 µM.
Assay [12] has as its target Calcium/calmodulin-dependent protein kinase type II subunit delta (Homo sapiens) (UniProt Q13557). Particulars: at 0.1 µM.
Assay [13] has the same target. Particulars: at 1 µM.
Assay [14] deals with T4, Calcium/calmodulin-dependent protein kinase type IV (Homo sapiens) (UniProt Q16566).
T4 sequence (whole entry): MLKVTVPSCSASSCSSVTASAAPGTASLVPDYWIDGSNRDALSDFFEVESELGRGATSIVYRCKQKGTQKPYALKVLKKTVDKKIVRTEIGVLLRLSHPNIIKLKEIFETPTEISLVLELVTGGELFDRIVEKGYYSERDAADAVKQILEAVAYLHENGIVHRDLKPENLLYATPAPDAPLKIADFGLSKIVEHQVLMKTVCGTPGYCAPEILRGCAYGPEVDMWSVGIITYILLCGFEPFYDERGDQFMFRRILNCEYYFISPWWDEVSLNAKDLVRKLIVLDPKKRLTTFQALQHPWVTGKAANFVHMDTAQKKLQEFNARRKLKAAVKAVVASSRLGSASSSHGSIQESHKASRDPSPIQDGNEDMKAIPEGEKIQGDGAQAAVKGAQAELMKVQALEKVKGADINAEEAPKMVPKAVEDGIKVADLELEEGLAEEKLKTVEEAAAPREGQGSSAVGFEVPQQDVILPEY
The settings on record: at 0.1 µM.

For assay [15], the target named is T4, Calcium/calmodulin-dependent protein kinase type IV (Homo sapiens). The settings on record: at 1 µM.
The target of assay [16] is T5, Serine/threonine-protein kinase Chk1 (Homo sapiens) (UniProt O14757).
T5 sequence (whole entry): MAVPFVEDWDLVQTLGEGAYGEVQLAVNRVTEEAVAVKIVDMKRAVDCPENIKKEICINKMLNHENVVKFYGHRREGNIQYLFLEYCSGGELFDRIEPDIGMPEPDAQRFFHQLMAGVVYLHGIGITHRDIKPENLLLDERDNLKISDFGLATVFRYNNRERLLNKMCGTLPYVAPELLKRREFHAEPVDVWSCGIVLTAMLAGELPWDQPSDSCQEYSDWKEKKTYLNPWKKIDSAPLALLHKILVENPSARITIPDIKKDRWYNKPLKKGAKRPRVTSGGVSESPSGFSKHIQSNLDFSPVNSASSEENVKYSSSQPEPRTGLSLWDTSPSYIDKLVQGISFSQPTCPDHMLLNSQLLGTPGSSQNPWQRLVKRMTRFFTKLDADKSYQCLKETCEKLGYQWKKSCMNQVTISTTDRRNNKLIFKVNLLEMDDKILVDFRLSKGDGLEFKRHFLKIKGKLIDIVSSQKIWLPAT
Particulars: at 0.1 µM.

Assay [17] deals with T5, Serine/threonine-protein kinase Chk1 (Homo sapiens). The settings on record: at 1 µM.
For assay [18], the target named is Serine/threonine-protein kinase Chk2 (Homo sapiens) (UniProt O96017). The settings on record: at 0.1 µM.
Serine/threonine-protein kinase Chk2 (Homo sapiens), sequence (O96017 whole entry): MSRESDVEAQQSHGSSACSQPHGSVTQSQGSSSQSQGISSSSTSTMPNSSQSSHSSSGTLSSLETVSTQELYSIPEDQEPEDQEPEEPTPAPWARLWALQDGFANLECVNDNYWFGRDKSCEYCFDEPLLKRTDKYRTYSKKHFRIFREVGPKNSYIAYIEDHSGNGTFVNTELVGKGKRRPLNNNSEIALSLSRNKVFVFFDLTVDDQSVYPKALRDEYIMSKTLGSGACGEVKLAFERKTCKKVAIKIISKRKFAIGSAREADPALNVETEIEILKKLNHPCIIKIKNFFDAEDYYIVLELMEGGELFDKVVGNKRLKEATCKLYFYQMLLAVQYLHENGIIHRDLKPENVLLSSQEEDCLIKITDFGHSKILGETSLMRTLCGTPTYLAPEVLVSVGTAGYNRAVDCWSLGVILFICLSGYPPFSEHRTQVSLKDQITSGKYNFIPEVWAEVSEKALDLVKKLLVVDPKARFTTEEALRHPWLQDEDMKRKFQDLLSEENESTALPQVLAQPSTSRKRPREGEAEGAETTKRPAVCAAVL
Assay [19] has the same target. Particulars: at 1 µM.
Assay [20] addresses Death-associated protein kinase 1 (Homo sapiens) (UniProt P53355). Particulars: at 0.1 µM.

Each structure is given as a SMILES string.

Calcium/calmodulin-dependent protein kinase type II subunit delta (Homo sapiens), sequence (Q13557 whole entry): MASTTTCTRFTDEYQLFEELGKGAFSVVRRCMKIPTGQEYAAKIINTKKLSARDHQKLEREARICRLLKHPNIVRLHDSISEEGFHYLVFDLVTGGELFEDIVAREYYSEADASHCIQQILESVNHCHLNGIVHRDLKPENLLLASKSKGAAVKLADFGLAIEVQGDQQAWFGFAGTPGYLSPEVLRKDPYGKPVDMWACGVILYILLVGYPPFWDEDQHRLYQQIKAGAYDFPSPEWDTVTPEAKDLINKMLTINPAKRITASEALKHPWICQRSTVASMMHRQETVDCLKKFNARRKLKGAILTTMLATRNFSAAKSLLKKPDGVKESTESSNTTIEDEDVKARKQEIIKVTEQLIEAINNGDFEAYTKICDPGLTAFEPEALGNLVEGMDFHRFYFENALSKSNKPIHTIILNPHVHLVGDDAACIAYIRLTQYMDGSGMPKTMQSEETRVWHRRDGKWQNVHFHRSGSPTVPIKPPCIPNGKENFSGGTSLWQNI
Death-associated protein kinase 1 (Homo sapiens), sequence (P53355 whole entry, looked up): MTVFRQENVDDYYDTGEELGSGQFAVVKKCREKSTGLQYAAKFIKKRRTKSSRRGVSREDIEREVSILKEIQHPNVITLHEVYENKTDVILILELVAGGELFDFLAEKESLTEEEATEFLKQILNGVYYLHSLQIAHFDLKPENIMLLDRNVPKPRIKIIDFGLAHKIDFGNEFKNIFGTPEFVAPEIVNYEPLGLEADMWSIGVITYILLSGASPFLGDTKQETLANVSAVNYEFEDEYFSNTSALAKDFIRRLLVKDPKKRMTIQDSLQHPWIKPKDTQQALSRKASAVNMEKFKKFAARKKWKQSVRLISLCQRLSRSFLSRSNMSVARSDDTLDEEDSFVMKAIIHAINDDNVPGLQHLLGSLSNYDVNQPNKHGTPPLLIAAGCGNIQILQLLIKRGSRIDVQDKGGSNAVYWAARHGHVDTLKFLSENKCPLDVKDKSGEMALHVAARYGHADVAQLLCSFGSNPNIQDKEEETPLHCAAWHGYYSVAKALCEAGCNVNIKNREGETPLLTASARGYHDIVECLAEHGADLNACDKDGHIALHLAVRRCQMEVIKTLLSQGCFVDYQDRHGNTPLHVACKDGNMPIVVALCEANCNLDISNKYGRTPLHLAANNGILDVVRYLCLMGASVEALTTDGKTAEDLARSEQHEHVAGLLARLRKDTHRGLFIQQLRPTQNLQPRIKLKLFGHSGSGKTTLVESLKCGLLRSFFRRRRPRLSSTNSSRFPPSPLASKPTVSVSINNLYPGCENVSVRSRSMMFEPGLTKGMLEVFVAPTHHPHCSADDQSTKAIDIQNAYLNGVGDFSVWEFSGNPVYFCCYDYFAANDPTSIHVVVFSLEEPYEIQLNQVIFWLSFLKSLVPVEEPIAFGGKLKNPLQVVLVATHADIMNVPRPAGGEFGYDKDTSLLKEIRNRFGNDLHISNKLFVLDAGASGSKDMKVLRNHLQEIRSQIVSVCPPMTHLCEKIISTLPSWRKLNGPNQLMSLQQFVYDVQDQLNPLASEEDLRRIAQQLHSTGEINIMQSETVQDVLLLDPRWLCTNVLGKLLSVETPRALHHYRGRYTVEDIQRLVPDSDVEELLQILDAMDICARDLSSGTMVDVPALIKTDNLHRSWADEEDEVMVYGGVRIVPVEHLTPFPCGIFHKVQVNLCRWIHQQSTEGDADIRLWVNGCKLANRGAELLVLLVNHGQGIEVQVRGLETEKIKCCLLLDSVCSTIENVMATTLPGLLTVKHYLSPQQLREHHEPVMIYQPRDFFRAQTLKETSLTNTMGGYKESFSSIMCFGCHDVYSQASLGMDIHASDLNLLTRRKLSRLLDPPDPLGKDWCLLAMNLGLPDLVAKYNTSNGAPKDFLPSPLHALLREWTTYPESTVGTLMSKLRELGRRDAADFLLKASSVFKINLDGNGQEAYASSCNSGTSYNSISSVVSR
Calcium/calmodulin-dependent protein kinase type 1D (Homo sapiens), sequence (Q8IU85 whole entry, looked up): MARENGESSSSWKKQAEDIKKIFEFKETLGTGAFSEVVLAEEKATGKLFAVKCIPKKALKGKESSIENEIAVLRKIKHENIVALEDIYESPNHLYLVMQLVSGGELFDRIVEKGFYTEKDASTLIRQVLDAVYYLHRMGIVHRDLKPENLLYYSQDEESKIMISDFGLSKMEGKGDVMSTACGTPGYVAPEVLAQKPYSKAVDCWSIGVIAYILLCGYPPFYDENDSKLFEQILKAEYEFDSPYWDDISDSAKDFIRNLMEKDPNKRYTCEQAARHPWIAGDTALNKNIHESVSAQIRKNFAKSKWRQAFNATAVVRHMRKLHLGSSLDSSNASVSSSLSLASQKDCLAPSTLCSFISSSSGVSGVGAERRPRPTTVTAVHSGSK
5'-AMP-activated protein kinase catalytic subunit alpha-2 (Homo sapiens), sequence (P54646 whole entry, looked up): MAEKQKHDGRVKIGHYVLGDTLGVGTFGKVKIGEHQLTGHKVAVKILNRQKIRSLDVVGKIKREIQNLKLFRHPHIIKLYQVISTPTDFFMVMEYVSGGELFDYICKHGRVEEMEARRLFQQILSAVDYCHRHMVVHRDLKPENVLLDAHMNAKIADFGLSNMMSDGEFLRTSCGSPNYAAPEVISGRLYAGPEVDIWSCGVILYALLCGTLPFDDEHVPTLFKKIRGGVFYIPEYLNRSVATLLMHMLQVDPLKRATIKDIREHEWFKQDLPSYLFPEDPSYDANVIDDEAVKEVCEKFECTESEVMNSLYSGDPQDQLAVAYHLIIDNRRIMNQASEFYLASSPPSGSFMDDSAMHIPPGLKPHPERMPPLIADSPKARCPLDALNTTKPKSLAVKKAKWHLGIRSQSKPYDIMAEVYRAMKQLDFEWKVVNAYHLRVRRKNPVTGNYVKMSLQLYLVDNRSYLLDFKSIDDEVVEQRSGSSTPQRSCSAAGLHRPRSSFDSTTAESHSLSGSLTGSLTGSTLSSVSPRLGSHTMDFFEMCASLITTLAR

In the case of `NS(=O)(=O)c1ccc(N/N=C2\C(=O)Nc3ccc(C(=O)NCCCn4ccnc4)cc32)cc1`, the inhibition in [1] was 26.3%; in [2], 19.4%; in assay [3], 66.4%; in assay [4] it was 4.96%; in assay [5] it was 31.2%; in assay [6] it was 8.96%. The inhibition in assay [7] is 46%; in assay [8] it was 0.1%; in assay [9], 2.23%; in assay [10], 3.04%; in assay [11] it was 4.11%; in assay [12], 2.56%. In addition, the inhibition in assay [13] is 8.04%; in [14], -1.35%; in [15], -4.25%; in assay [16] it was 10.4%; in assay [17], 19.3%; in assay [18], 10.6%. The inhibition in assay [19] was determined as 19%; in [20], 11.1%.

For the compound `COc1cc2ncn(-c3cc(OCCc4ccccc4)c(C(N)=O)s3)c2cc1OC`, the inhibition worked out at 1.32% in [1]; 1.92% in assay [2]; 9.13% in assay [3]; 41.5% in [4]; 76.9% in [5]; 58.3% in assay [6]. Moreover, the inhibition was 80.3% in [7]; 0.21% in [8]; 1.85% in assay [9]; 1.3% in [10]; 2.38% in assay [11]; 2.83% in assay [12]. The inhibition in assay [13] was found to be 3.66%; in assay [14] it was 1.62%; in assay [15], 0.6%; in assay [16], 1.61%; in [17] it was 7.39%; in [18], 1.58%. Besides, the results for the inhibition in [19] and in assay [20] were 4.01% and 2.25%, respectively.

`Clc1ccc(CNc2nccc(-c3cnn4ncccc34)n2)cc1`: the inhibition worked out at 0.84% in [1]; 3.31% in [2]; 9.78% in [3]; 0.41% in [4]; 1.49% in assay [5]; 1.65% in [6]. Also, the inhibition came out at 4.48% in [7]; 1.73% in assay [8]; 1.01% in assay [9]; 2.51% in [10]; 4.51% in [11]; 2.06% in [12]. The inhibition stood at 3.21% in [13]; 1.93% in assay [14]; 1.7% in assay [15]; 2.84% in assay [16]; 8.27% in assay [17]; 4.34% in assay [18]. In addition, the values for the inhibition in assay [19] and in [20] were 6.1% and 9.28%, respectively.

Regarding `CN1CCN(CCCNc2nc3ccc(Oc4ccc(NC(=O)Nc5cc(C(F)(F)F)ccc5F)cc4)cc3[nH]2)CC1`, the inhibition in assay [1] is 3.1%; in assay [2] it was 0.88%; in assay [3], 4.39%; in assay [4], 2.48%; in assay [5], 2.58%; in assay [6], 1.15%. For the same compound, the inhibition came to 0.19% in assay [7]; 2.28% in assay [8]; 4.38% in assay [9]; 3.27% in assay [10]; 7.84% in assay [11]; 3.68% in assay [12]. Moreover, the inhibition in [13] was 6.84%; in [14] it was 1.94%; in assay [15] it was 4.86%; in [16], -0.5%; in assay [17], 0.8%; in assay [18] it was 1.31%. The inhibition was 0.77% in assay [19] and -0.32% in [20].

Take `Fc1ccc(-c2ncn(CCCN3CCOCC3)c2-c2ccncc2)cc1`: the inhibition in assay [1] was 2.58%; in assay [2], 0.22%; in assay [3], 3.87%; in assay [4], 1.09%; in assay [5], 1.49%; in assay [6] it was 1.32%. For the same compound, the inhibition is -0.21% in [7]; 1.77% in assay [8]; 1.54% in assay [9]; 0.57% in [10]; 1.91% in assay [11]; 1.48% in [12]. Further, the inhibition is 2.85% in [13]; 1.75% in [14]; 2.08% in assay [15]; 2.08% in assay [16]; -1.19% in [17]; -0.55% in assay [18]. The values for the inhibition in assay [19] and in assay [20] were -1.12% and 0.52%, respectively.

With `COc1ccc(-c2ccc3c(NC(=O)C4CC4)n[nH]c3n2)cc1`, the inhibition was 1.68% in assay [1]; -0.56% in [2]; 0.04% in assay [3]; 0.19% in assay [4]; 4.83% in [5]; 3.16% in [6]. The inhibition was 10.7% in assay [7]; -0.49% in assay [8]; -0.83% in [9]; 0.49% in assay [10]; 0.75% in [11]; 0.17% in assay [12]. For the same compound, the inhibition in assay [13] is 1.7%; in assay [14] it was -1.51%; in assay [15], -2.95%; in assay [16], 2.25%; in [17], 1.88%; in assay [18] it was 0.78%. For the same compound, the figures for the inhibition in assay [19] and in assay [20] were 1.92% and 2.58%, respectively.
